PubChem BioAssay
Calls of active or inactive are those of the source.

How the values were obtained:
[1] = system: Human papillomavirus type 1a protein E7 (residues 44-93); test: HPV1a E7 fragment binders on microarrays, primary screen, biochemical, small-molecule microarray, residues 44-93, 635 nm fluorescence (AID 1108); details: small-molecule microarray binding, fluorescence 635 nm; higher = more signal;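 also: E7 fragment applied at 1 µg/mL in TBST for 1 h at 4 C; score combines spot fluorescence with its signal to noise ratio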
[2] = modulators of HCV replicon luciferase signal, primary screen, HCV replication inhibitor project, Huh7 cells, luciferase reporter (AID 1109); details: 48 h, higher = more signal;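 also: huh7 hepatoma cells harbouring a luciferase neomycin HCV replicon reporter; luciferase luminescence as measure of HCV replicon replication; test concentration not given here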
[3] = target: Left-right determination factor 2 (Homo sapiens) (UniProt O00292); test: LEFTY2 binders on small-molecule microarrays, primary screen, biochemical, small-molecule microarray, 635 nm fluorescence scan (AID 1110); details: LEFTY2 binding, higher = more signal
[4] = target: Calmodulin-1 (Homo sapiens) (UniProt P0DP23); test: CALM1 binders on microarrays, EGTA buffer, profiling panel, biochemical, small-molecule microarray, Cy5-labelled CALM1 (AID 1111); details: Cy5-CALM1 binding fluorescence, higher = more signal;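 also: labelled calmodulin applied in Tris saline Tween buffer holding calcium plus EGTA and DTT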
[5] = target: Calmodulin-1 (Homo sapiens) (UniProt P0DP23); test: calcium-bound CALM1 binders on microarrays, profiling panel, artefact control for SMM control-protein annotation, biochemical, small-molecule microarray, Cy5-labelled CALM1, plus calcium (AID 1112); details: Cy5-CALM1 binding fluorescence, higher = more signal;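 also: score merges spot fluorescence with signal to noise from triplicate slides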
[6] = small-molecule microarray binders of probe aWnt5a, primary screen, biochemical, biotinylated probe, 635/667 nm fluorescence (AID 1113); details: higher = more signal;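 also: score merges 667 nm fluorescence intensity with signal-to-noise per printed feature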
[7] = small-molecule microarray binders of probe aShh, primary screen, biochemical, biotinylated probe, 635/667 nm fluorescence (AID 1114); details: higher = more signal;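 also: probe is biotin-labelled aShh protein from a stem cell growth factor screen; measures binding of labelled protein to compounds printed on the slide; score merges feature fluorescence at 667 nm with signal-to-noise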
[8] = small-molecule microarray binders of probe aNog, primary screen, biochemical, biotinylated probe, 635/667 nm fluorescence (AID 1115); details: higher = more signal;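 also: probe is biotinylated aNog protein used at 0.15 µg/mL for 1 h at 4 C; z-score combines 667 nm fluorescence of each spot with its signal to noise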
[9] = target: Torsin-1A-interacting protein 1 (Homo sapiens) (UniProt Q5JTV8); test: LAP1 binders from COS7 cell lysate, primary screen, small-molecule microarray, 635/667 nm fluorescence (AID 1116); details: COS7-hLAP1 lysate binding, 635 nm fluorescence, higher = more signal
[10] = target: Alpha-bungarotoxin (Bungarus multicinctus) (UniProt P60615); test: alpha-bungarotoxin binders on microarray, profiling panel, artefact control for SMM control protein annotation, biochemical, small-molecule microarray, Alexa647 label, 635/667 nm fluorescence (AID 1117); details: alpha-BTX-A647 binding fluorescence, higher = more signal
Albumin (Bos taurus) = Albumin (Bos taurus) (UniProt P02769); test: bovine serum albumin binders on microarray, profiling panel, artefact control for SMM control protein annotation, biochemical, small-molecule microarray, Alexa647 label, 635/667 nm fluorescence (AID 1118); details: BSA-A647 binding, fluorescence 635 nm, higher = more signal;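 also: score merges 667 nm emission intensity and signal-to-noise per printed compound spot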
[11] = small-molecule microarray binders of probe aXIP, primary screen, biochemical, NeuroSMM set, 635/667 nm fluorescence (AID 1119); details: higher = more signal, called active from +8 up or from −8 down;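 also: probe is the protein aXip251-270 applied at 1 µg/mL to compound-printed slides; binding of probe to printed compounds measured as 667 nm fluorescence plus signal to noise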
[12] = small-molecule binders of probe aNOTCH3, primary screen, biochemical, small-molecule microarray, 635/667 nm fluorescence (AID 1120); details: higher = more signal;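 also: probe is a biotin-tagged antibody raised against NOTCH3 rather than NOTCH3 protein; score merges spot fluorescence near 667 nm with spot signal to noise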
[13] = small-molecule binders of probe aNOTCH2, primary screen, biochemical, small-molecule microarray, 635/667 nm fluorescence (AID 1121); details: higher = more signal;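 also: score merges feature fluorescence read at 667 nm with its signal to noise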
[14] = target: Carbonic anhydrase 2 (Homo sapiens) (UniProt P00918); test: CAII small-molecule binders, profiling panel, biochemical, small-molecule microarray, Alexa647-labelled CAII (AID 1122); details: CAII-A647 binding fluorescence, higher = more signal
[15] = COS7 lysate on small-molecule microarray, probe aHis, 635 nm (AID 1123); details: COS7 cell lysate, fluorescence, higher = more signal;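 also: z-score combines 667nm fluorescence intensity with signal-to-noise per printed compound spot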
[16] = compound binding in COS7 lysate, probe aLAP1, primary screen, cell lysate, small-molecule microarray (AID 1124); details: probe aLAP1, fluorescence, higher = more signal;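 also: lysate comes from COS7 cells expressing LAP1 and is applied at 0.3 µg/mL; score merges spot fluorescence near 667 nm with signal-to-noise over triplicate slides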
Sam68 (KHDRBS1) = test: Sam68 small-molecule binders, primary screen, biochemical, small-molecule microarray, 635 nm fluorescence (AID 1125); details: small-molecule microarray binding, higher = more signal;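 also: score merges 667 nm channel intensity with signal to noise over triplicate slides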
[17] = system: Chordin-like protein 2 (CHRDL2); test: CHRDL2 small-molecule binders, primary screen, biochemical, small-molecule microarray, 635 nm fluorescence (AID 1126); details: small-molecule microarray binding, fluorescence 635 nm; higher = more signal;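 also: printed compound slides probed with Chrdl2 protein at 4 µg/mL for 1 h at 4 C; score merges 667 nm emission intensity with signal to noise over three replicate slides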
[18] = target: Concanavalin-A (Canavalia ensiformis) (UniProt P02866); test: ConA small-molecule binders, primary screen, artefact control for SMM control protein annotation, biochemical, small-molecule microarray, Alexa647 label, 635 nm (AID 1127); details: ConA-A647 binding fluorescence, higher = more signal;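 also: z combines 667 nm emission intensity with signal-to-noise across three replicate slides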
Concanavalin-A (Canavalia ensiformis), sequence (P02866 whole entry, looked up): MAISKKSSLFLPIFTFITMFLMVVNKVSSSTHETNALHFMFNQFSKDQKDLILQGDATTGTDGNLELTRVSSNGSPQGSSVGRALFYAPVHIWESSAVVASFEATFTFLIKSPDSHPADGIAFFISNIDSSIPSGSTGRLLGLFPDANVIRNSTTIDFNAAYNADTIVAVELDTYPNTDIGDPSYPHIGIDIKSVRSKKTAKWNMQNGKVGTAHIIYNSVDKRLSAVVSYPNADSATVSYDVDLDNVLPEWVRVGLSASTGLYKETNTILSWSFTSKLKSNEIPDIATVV

Left-right determination factor 2 (Homo sapiens), sequence (O00292 whole entry, looked up): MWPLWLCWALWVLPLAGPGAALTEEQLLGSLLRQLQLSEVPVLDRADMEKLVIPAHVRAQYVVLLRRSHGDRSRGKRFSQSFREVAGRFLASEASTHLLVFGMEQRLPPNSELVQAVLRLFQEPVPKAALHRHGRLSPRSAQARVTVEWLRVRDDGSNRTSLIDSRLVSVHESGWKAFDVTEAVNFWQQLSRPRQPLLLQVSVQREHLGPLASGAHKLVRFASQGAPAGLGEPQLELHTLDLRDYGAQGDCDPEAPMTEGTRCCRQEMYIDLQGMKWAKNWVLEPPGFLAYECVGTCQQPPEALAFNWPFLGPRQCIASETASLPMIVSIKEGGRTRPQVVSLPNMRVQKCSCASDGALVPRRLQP
Alpha-bungarotoxin (Bungarus multicinctus), sequence (P60615 whole entry, looked up): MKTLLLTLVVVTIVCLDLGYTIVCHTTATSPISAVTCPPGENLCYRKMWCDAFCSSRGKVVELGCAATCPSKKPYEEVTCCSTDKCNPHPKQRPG
Albumin (Bos taurus), sequence (P02769 whole entry, looked up): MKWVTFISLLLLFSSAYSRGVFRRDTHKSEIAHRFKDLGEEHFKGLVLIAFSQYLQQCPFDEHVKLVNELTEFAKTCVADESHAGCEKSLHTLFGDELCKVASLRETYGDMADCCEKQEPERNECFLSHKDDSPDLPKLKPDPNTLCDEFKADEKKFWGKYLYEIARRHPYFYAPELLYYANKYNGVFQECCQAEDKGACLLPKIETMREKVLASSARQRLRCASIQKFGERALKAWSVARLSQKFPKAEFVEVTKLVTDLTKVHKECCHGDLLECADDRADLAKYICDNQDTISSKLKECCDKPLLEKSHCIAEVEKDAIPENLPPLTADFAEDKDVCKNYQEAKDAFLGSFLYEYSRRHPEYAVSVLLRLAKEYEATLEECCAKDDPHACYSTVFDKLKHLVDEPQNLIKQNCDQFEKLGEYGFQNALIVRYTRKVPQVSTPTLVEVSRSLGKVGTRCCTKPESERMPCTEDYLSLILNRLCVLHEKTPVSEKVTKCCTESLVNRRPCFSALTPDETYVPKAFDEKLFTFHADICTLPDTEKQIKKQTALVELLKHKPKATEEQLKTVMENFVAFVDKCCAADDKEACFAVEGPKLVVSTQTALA
Torsin-1A-interacting protein 1 (Homo sapiens), sequence (Q5JTV8 whole entry, looked up): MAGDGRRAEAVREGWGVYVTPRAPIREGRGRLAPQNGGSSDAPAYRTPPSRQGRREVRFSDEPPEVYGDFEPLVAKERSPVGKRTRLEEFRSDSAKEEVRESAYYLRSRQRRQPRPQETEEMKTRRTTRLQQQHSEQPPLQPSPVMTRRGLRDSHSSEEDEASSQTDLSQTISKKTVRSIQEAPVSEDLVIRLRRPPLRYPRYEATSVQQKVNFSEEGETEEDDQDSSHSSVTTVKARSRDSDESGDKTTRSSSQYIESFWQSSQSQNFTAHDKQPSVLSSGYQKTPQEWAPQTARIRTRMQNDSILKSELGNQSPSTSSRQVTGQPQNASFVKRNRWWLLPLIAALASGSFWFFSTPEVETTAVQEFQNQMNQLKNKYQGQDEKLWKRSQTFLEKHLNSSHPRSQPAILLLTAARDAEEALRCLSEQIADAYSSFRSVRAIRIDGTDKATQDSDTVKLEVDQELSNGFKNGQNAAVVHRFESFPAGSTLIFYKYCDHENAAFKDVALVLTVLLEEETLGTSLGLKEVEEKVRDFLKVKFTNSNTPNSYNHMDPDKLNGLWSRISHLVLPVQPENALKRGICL

Structure (SMILES)	composite z-score [1]	z-score [2]	composite z-score [3]	composite z-score [4]	composite z-score [5]	composite z-score [6]	composite z-score [7]	composite z-score [8]	composite z-score [9]	composite z-score [10]	composite z-score (Albumin (Bos taurus))	composite Z-score [11]	composite z-score [12]	composite z-score [13]	composite z-score [14]	composite z-score [15]	composite z-score [16]	composite z-score (Sam68 (KHDRBS1))	composite z-score [17]	composite z-score [18]
C#CCCCON=C1C[C@@H](O)[C@@H](O)[C@@H]2[C@@H]3C(=O)N(CCC(=O)OCC)C(=O)[C@@H]3CC[C@H]12	0.0844	0.283	0.387	1.16	0.221	-0.13	0.172	-0.253	0.544	0.401	0.356	0.269 (inactive)	-0.042	-0.0837	0.222	0.769	0.613	1.32	0.247	1.07
CC(C)(C)N1C(=O)[C@H]2[C@H]3[C@H](O)C=CC(=O)[C@@H]3CC[C@H]2C1=O	0.264	0.133	0.296	0.0361	-0.586	-0.13	0.0121	0.0637	-0.288	0.0991	-0.161	0.913 (inactive)	-0.0584	0.0098	-0.0943	-0.463	0.632	-0.0221	0.311	0.607
CO[C@@H]1C=CCC(=O)N[C@@H](C)C(=O)OC[C@@H](OC)[C@H](C)CCCC(=O)OC[C@H]1C	-2.89	-1.41	1.41	-1.23	-2.04	-0.0694	-0.206	-0.345	0.95	-0.11	-0.555	-0.31 (inactive)	0.0854	-0.208	-1.01	-1.96	0.173	-0.248	1.53	-0.997
CC(C)=NO[C@H](C)c1cn([C@H](CO)Cc2ccccc2)nn1	0.216	-0.463	0.13	0.0595	-0.0004	0.0438	0.0121	0.145	-0.197	-0.0691	0.364	-0.178 (inactive)	-0.0932	-0.123	0.13	0.559	-0.536	0.444	-0.0691	1.1
O=C1[C@H]2[C@H]3[C@H](O)[C@H](O)CC(=NOC[C@@H](O)COCc4ccco4)[C@H]3CC[C@H]2C(=O)N1Cc1ccccc1	-1.01	-0.523	0.665	-0.684	-1.22	-0.18	-0.27	0.0444	-0.193	-0.309	-0.13	0.48 (inactive)	-0.119	-0.192	-0.154	-0.867	-0.343	-0.333	0.836	-0.242
CC(C)CON=C1C[C@@H](O)[C@@H](O)[C@@H]2[C@@H]3C(=O)N(c4ccc(F)cc4F)C(=O)[C@@H]3CC[C@H]12	1.38	-0.666	0.923	0.0597	-0.809	-0.0735	-0.0169	0.106	0.272	0.198	0.541	0.109 (inactive)	-0.122	-0.17	0.501	0.602	0.311	1.28	0.554	0.303
Cn1c(=O)n2n(c1=O)[C@H]1[C@H](O)[C@@H]3O[C@@H]3C(=O)[C@H]1CC2	0.625	0.101	0.486	-0.144	-0.502	-0.104	-0.0146	-0.234	0.663	-0.541	-0.161	-0.301 (inactive)	-0.172	-0.124	-0.0126	-0.0596	0.0837	0.327	0.387	0.513
COC(=O)[C@H]1[C@@H](O)[C@@]2(O)c3ccccc3O[C@@]2(c2ccccc2)[C@@H]1c1ccccc1	-0.673	-0.1	0.401	-0.449	-0.336	-0.156	0.0815	-0.136	0.096	-0.516	-0.642	1.97 (inactive)	-0.1	-0.133	0.18	0.19	-0.221	-0.926	0.14	-0.246
CCOC(=O)CCN1C(=O)[C@H]2[C@H]3[C@H](O)[C@H](O)CC(=NOCC(C)C)[C@H]3CC[C@H]2C1=O	-0.245	0.453	0.0607	-0.271	-0.26	-0.0346	-0.209	0.0669	0.326	0.797	0.345	0.636 (inactive)	-0.0377	-0.14	-0.278	0.163	0.528	-0.353	0.433	0.0589
CON=C[C@@H](NS(=O)(=O)c1ccc(C)cc1)[C@H](C)C=CCC(=O)OC	-0.933	0.604	0.532	-0.654	-1.31	-0.128	0.0756	-0.425	0.22	-0.0634	-0.625	-0.722 (inactive)	-0.0173	-0.14	-0.374	0.0154	0.22	-1.35	1.26	-0.0082
CCOC(=O)[C@H](CC(C)C)NC(=O)CCC1CC(OC(=O)NCc2ccc3c(c2)OCO3)CC2(CCCC(COC(=O)NCC(c3ccccc3)c3ccccc3)O2)O1 (stereo not given in full)	0.506	-0.0319	0.426	-0.378	-0.443	-0.169	-0.262	-0.137	0.126	0.443	0.23	0.142 (inactive)	0.0876	-0.147	0.538	0.674	-0.144	0.714	0.0432	1.09
